# Experiments:
# Assay in all cases: DAPPL (digital affinity profiling via proximity ligation, sequencing); 10 mM Tris-HCl pH 7.5, 50 mM NaCl, 1 mM DTT, 4% glycerol, room temperature, 30 min; GST-TFs on glutathione beads, 16-mer random dsDNA library, 0.1% formaldehyde crosslink after washing; high values mean tight binding
# Details in all cases: protein: recombinant; tags: N-terminal GST; dsDNA, one strand shown
# GABPA = biological target: T1, GABPA (Homo sapiens, UniProt Q06546 1-454)
# T1 sequence: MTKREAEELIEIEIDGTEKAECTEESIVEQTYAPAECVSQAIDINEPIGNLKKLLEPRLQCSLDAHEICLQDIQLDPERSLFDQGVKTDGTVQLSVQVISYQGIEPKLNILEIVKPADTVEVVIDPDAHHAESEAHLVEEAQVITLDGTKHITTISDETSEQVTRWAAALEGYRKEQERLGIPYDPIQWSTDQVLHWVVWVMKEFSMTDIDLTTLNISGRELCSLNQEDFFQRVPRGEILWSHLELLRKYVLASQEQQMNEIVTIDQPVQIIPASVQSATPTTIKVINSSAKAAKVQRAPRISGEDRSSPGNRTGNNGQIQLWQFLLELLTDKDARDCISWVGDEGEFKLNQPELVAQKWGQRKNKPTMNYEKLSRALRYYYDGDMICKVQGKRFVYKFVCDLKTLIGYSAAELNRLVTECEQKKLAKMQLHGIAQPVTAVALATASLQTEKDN
# In short: (§1)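 In yeast, human transcription factors were expressed with a GST fusion, then pulled down on glutathione beads and given DNA barcodes. Pooled with a tag-only sample, they were exposed to 200 nmole of a 16-mer random double-stranded DNA library (Tris/NaCl/DTT/glycerol buffer, room temperature, 30 min), washed, crosslinked with 0.1% formaldehyde, proximity-ligated using BsaI/T4 ligase for 1 h at 37 °C, PCR-amplified and read on an Illumina NextSeq500. Each hexamer's frequency of reads for a factor, divided by the matching frequency for the tag-only sample, gives the binding signal.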
# ELF1 = ELF1 (Homo sapiens, UniProt P32519 1-619)
# Chain of ELF1 (P32519 whole entry): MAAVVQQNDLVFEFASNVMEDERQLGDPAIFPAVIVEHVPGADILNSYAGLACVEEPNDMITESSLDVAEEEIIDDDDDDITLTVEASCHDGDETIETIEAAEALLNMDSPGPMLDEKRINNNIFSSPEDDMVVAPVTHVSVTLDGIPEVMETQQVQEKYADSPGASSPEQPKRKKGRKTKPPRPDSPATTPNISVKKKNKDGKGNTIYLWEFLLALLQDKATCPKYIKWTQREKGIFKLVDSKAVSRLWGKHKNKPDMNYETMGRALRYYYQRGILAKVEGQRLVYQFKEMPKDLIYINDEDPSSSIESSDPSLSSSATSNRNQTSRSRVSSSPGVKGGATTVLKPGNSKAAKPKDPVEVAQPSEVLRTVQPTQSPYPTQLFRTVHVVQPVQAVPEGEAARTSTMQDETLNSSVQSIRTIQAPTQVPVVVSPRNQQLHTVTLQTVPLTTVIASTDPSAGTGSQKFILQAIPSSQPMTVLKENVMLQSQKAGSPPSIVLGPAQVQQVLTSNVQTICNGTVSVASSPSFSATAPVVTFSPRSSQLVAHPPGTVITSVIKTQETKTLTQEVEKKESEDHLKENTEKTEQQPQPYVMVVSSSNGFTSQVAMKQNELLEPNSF
# In short: as §1
# ELK3 = biological target: T2, ELK3 (Homo sapiens, UniProt P41970 1-407)
# T2 sequence: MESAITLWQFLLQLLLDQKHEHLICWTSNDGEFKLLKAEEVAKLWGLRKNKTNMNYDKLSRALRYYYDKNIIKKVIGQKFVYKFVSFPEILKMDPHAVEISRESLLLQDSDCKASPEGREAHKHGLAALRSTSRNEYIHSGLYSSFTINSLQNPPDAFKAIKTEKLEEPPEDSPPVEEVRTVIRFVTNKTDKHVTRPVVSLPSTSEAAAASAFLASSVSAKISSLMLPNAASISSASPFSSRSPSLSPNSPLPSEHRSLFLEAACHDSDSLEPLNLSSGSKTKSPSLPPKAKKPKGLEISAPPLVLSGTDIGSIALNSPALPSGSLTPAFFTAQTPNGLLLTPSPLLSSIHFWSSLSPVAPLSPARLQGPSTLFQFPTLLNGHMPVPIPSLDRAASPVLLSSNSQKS
# In short: as §1
# SPIC = biological target: T3, SPIC (Homo sapiens, UniProt Q8N5J4 1-248)
# T3 sequence: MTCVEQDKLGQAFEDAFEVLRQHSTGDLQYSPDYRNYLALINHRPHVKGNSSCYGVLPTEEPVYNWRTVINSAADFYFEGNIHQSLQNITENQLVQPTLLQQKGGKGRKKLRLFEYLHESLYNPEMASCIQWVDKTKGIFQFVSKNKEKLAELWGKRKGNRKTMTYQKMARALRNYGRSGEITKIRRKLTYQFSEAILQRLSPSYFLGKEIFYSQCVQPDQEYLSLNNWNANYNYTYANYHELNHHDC
# In short: as §1
# ELK4 = biological target: T4, ELK4 (Homo sapiens, UniProt P28324-2 1-405)
# T4 sequence: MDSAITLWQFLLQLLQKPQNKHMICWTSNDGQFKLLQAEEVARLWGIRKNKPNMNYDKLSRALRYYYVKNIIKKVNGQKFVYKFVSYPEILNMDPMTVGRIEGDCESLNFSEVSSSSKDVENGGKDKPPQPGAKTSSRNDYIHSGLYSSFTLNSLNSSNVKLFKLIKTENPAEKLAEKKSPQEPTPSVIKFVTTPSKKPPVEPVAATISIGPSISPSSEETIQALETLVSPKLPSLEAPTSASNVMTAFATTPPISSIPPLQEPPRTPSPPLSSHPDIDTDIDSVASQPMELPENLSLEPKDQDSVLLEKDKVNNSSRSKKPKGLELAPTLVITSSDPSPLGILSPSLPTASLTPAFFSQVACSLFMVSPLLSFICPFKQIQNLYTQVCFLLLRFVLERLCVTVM
# In short: as §1
# ETV1 = ETV1 (Homo sapiens, UniProt P50549 1-477)
# Chain of ETV1 (P50549 whole entry): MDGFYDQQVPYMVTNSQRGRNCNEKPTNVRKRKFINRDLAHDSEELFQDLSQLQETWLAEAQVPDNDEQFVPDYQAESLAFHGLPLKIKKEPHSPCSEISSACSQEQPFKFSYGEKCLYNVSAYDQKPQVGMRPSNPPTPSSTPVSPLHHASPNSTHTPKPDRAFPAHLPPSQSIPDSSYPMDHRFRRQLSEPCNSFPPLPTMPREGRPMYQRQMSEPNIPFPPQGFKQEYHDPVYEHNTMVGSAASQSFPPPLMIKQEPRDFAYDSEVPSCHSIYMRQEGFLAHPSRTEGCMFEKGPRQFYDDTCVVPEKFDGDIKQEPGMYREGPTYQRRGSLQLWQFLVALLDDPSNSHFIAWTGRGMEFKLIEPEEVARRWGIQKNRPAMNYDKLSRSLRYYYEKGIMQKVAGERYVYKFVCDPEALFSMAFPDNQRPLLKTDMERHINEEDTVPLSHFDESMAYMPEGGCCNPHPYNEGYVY
# In short: as §1
# ETS2 = biological target: T5, ETS2 (Homo sapiens, UniProt P15036 1-469)
# T5 sequence: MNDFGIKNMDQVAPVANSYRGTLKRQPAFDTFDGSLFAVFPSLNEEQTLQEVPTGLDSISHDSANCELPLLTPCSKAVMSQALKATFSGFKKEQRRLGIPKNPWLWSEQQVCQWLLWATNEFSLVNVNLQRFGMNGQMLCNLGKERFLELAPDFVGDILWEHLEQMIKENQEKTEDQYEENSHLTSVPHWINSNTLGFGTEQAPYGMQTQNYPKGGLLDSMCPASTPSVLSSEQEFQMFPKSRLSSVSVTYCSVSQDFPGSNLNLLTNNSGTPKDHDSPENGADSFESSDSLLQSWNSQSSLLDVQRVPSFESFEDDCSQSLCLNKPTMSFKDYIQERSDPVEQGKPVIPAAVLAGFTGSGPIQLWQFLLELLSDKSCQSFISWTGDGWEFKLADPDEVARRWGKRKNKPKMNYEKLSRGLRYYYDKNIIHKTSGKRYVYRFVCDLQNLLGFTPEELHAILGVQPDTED
# In short: as §1
# SPIB = SPIB (Homo sapiens, UniProt Q01892 1-262)
# Chain of SPIB (Q01892 whole entry): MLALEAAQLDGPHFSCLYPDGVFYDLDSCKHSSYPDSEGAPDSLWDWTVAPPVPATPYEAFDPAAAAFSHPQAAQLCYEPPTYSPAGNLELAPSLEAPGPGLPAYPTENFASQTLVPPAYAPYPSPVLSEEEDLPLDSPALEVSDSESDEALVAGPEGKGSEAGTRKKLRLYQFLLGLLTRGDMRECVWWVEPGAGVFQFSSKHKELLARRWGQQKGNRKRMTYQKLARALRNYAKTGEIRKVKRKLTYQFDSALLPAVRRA
# In short: as §1
# ERF = biological target: T6, ERF (Homo sapiens, UniProt P50548 1-548)
# T6 sequence: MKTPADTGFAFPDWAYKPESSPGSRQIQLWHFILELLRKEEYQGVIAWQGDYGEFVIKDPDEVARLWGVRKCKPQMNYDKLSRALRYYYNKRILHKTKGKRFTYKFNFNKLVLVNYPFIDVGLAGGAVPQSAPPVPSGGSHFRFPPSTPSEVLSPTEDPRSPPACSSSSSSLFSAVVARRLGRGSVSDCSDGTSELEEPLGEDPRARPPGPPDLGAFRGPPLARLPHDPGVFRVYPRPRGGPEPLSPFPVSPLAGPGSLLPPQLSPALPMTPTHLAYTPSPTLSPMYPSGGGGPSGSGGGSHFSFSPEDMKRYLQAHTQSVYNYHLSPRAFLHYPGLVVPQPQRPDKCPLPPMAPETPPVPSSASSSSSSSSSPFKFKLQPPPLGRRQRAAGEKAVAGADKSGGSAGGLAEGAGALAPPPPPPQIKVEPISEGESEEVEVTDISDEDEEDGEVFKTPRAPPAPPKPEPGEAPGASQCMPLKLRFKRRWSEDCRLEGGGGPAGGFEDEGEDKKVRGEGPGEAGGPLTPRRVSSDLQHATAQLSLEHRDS
# In short: as §1
# ETV7 = biological target: T7, ETV7 (Homo sapiens, UniProt Q9Y603 1-341)
# T7 sequence: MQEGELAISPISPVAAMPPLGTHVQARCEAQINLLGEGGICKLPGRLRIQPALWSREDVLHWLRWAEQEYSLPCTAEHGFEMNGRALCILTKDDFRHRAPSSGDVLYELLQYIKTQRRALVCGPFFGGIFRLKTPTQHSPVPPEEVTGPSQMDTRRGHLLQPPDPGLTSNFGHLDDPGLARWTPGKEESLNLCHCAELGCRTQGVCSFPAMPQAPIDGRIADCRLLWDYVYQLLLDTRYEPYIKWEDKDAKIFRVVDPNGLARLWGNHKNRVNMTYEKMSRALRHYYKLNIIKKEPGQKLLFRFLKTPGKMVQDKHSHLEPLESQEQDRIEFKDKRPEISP
# In short: as §1
# ELK1 = biological target: T8, ELK1 (Homo sapiens, UniProt P19419 1-428)
# T8 sequence: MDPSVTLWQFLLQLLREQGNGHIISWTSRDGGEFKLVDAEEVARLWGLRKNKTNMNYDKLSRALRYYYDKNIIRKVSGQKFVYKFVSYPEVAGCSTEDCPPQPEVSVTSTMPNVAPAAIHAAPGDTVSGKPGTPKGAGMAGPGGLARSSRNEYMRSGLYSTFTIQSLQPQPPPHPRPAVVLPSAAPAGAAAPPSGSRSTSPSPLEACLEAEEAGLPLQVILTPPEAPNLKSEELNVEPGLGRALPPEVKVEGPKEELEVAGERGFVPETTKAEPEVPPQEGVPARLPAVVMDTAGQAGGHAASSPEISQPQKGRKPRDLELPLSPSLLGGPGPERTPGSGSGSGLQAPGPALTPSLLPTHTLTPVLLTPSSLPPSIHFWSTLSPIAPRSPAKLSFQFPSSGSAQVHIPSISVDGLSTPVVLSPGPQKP
# In short: as §1
# ELF3 = biological target: T9, ELF3 (Homo sapiens, UniProt P78545 1-371)
# T9 sequence: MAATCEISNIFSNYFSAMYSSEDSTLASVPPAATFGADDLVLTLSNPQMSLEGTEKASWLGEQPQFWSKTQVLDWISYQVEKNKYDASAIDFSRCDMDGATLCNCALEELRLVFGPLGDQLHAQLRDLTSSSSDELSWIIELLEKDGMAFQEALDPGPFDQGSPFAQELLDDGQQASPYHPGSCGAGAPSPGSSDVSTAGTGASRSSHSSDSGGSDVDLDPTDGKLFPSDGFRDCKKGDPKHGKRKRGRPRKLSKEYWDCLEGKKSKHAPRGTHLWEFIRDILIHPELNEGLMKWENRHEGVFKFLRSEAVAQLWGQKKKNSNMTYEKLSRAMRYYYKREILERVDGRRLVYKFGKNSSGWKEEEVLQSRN
# In short: as §1
# CRX = CRX (Homo sapiens, UniProt O43186 1-299)
# Chain of CRX (O43186 whole entry): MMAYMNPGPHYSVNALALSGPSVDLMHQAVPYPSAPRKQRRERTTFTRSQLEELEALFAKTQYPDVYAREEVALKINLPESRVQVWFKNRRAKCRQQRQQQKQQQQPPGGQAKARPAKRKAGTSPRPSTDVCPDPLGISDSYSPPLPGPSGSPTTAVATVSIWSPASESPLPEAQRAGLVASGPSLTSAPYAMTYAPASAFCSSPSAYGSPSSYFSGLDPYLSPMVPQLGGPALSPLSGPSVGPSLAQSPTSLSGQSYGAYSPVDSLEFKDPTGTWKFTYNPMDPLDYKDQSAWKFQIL
# In short: as §1
# SPDEF = biological target: T10, SPDEF (Homo sapiens, UniProt O95238 1-335)
# T10 sequence: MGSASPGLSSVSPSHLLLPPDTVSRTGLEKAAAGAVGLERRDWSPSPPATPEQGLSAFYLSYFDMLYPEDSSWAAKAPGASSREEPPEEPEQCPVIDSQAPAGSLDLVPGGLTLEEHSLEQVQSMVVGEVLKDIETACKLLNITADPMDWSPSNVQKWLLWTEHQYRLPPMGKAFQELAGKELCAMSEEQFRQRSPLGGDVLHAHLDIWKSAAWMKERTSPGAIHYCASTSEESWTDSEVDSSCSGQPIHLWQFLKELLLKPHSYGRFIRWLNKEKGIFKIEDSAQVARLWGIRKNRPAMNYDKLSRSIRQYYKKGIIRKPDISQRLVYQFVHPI
# In short: as §1
sequence,measurement,setting,value
CACTGA,binding signal,GABPA,"1.09 fold enrichment (6-mer frequency, TF over GST control)"
same,binding signal,ELF1,"1.02 fold enrichment (6-mer frequency, TF over GST control)"
same,binding signal,ELK3,"1.07 fold enrichment (6-mer frequency, TF over GST control)"
same,binding signal,SPIC,"1.06 fold enrichment (6-mer frequency, TF over GST control)"
same,binding signal,ELK4,"1.01 fold enrichment (6-mer frequency, TF over GST control)"
same,binding signal,ETV1,"1.09 fold enrichment (6-mer frequency, TF over GST control)"
same,binding signal,ETS2,"1.04 fold enrichment (6-mer frequency, TF over GST control)"
GTACAG,binding signal,SPIB,"1.01 fold enrichment (6-mer frequency, TF over GST control)"
same,binding signal,SPIC,"1.02 fold enrichment (6-mer frequency, TF over GST control)"
same,binding signal,ERF,"1.02 fold enrichment (6-mer frequency, TF over GST control)"
same,binding signal,ETV7,"1.06 fold enrichment (6-mer frequency, TF over GST control)"
GATCAC,binding signal,ELK1,"1.01 fold enrichment (6-mer frequency, TF over GST control)"
same,binding signal,ELF1,"1.02 fold enrichment (6-mer frequency, TF over GST control)"
same,binding signal,ELK3,"1.16 fold enrichment (6-mer frequency, TF over GST control)"
same,binding signal,SPIC,"1.01 fold enrichment (6-mer frequency, TF over GST control)"
same,binding signal,ELF3,"1.04 fold enrichment (6-mer frequency, TF over GST control)"
same,binding signal,CRX,"1.09 fold enrichment (6-mer frequency, TF over GST control)"
same,binding signal,SPDEF,"1 fold enrichment (6-mer frequency, TF over GST control)"

# From paper PMC7862700, “An all-to-all approach to the identification of sequence-specific readers for epigenetic DNA modifications on cytosine”
